PubChem BioAssay (NCI)
Where “and” joins values, the source holds several entries; their conditions need not be identical. Identical values can stand only once. About 83,000 compounds went through this panel and 20% of them were active in at least one assay; those are over-represented in the sample as a whole.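 Single-concentration screen, 48 h exposure, 96-well plates. Endpoint: percent growth. Below 10 = active.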 A structure can be active in one record and inactive in another. Calls of active or inactive are those of the source.

Columns and labels:
Test in all cases: NCI-60 one-dose screen, 48 h (100 = growth as untreated, 0 = no growth, -100 = all killed)
Details in all cases: 10 µM unless noted
[1] = tested on: HCT-15 colon
[2] = tested on: HT29 colon
[3] = tested on: SNB-75 CNS
[4] = tested on: SNB-19 CNS
[5] = tested on: U251 CNS
[6] = tested on: PC-3 prostate
[7] = tested on: SK-MEL-5 melanoma
[8] = tested on: UACC-62 melanoma
[9] = tested on: LOX IMVI melanoma
[10] = tested on: SK-MEL-28 melanoma

**Q.** For `O=[N+]([O-])c1ccc(-n2[nH]nnc2=S)cc1`, which growth [1] is on record?
**A.** The growth was 97.5% (inactive).

**Q.** And the growth [2]?
**A.** Its growth is 99.2% (inactive).

**Q.** What about the growth [3] of the same compound?
**A.** The growth was 89.1% (inactive).

**Q.** What about the growth [4] of the same compound?
**A.** The growth was 98.1% (inactive).

**Q.** What about the growth [5] of the same compound?
**A.** The growth was 108% (inactive).

**Q.** What about the growth [6] of the same compound?
**A.** Its growth is 92% (inactive).

**Q.** What about the growth [7] of the same compound?
**A.** The growth was 122% (inactive).

**Q.** What about the growth [8] of the same compound?
**A.** Its growth is 94.6% (inactive).

**Q.** What about the growth [9] of the same compound?
**A.** The growth was 94.4% (inactive).

**Q.** And the growth [10]?
**A.** The growth was 106% (inactive).

**Q.** For `Nc1cc(-c2cccc(OC(F)(F)F)c2)nc2ccc(N3CCCC3)cc12`, which growth [1] is on record?
**A.** The growth was 7.95% (active) and 7.96% (active) and 7.69% (active).

**Q.** And the growth [2]?
**A.** The growth was 1.32% (active) and 5.14% (active) and -8.94% (active).

**Q.** And the growth [3]?
**A.** The growth was 29.7% (inactive) and 34.7% (inactive).

**Q.** And the growth [4]?
**A.** The growth was 31% (inactive) and 30.5% (inactive) and 23% (inactive).

**Q.** What about the growth [5] of the same compound?
**A.** The growth was -3.82% (active) and 5.25% (active) and 1.38% (active).

**Q.** And the growth [6]?
**A.** The growth was 20.5% (inactive) and 22.2% (inactive) and 18.3% (inactive).

**Q.** What about the growth [7] of the same compound?
**A.** Its growth is -41.1% (active) and -39.4% (active) and -14.8% (active).

**Q.** And the growth [8]?
**A.** The growth was 8.8% (active) and 27.2% (inactive) and 38.7% (inactive).

**Q.** What about the growth [9] of the same compound?
**A.** The growth was 2.06% (active) and 12.6% (inactive) and 20.4% (inactive).

**Q.** What about the growth [10] of the same compound?
**A.** The growth was -57.4% (active) and 37.1% (inactive) and 52.9% (inactive).

**Q.** Which results are given for `Cc1cc(-c2ccc(NS(=O)(=O)c3ccccc3)c(C)c2)ccc1NS(=O)(=O)c1ccccc1`?
**A.** growth [1]: 84.8% (inactive) and 84.9% (inactive); growth [2]: 74.2% (inactive) and 99.7% (inactive); growth [3]: 72.6% (inactive) and 105% (inactive); growth [4]: 91.4% (inactive) and 101% (inactive); growth [5]: 94% (inactive) and 95.2% (inactive); growth [6]: 63.1% (inactive) and 78.7% (inactive); growth [7]: 87.2% (inactive); growth [8]: 55.8% (inactive) and 63.5% (inactive); growth [9]: 84% (inactive) and 75% (inactive); growth [10]: 92.2% (inactive) and 109% (inactive)

**Q.** Which growth [1] does the source give for `COc1cc(-c2nccc3cc4c(cc23)OCO4)cc(OC)c1OC` here?
**A.** The growth was 22.1% (inactive) and 27.9% (inactive).

**Q.** What about the growth [2] of the same compound?
**A.** Its growth is 1.74% (active) and 5.6% (active).

**Q.** And the growth [3]?
**A.** The growth was 10.8% (inactive) and -9.99% (active).

**Q.** What about the growth [4] of the same compound?
**A.** Its growth is 38.3% (inactive) and 38.8% (inactive).

**Q.** What about the growth [5] of the same compound?
**A.** The growth was 40.6% (inactive) and 24.1% (inactive).

**Q.** And the growth [6]?
**A.** The growth was 29.5% (inactive).

**Q.** And the growth [7]?
**A.** The growth was 6.67% (active).

**Q.** What about the growth [8] of the same compound?
**A.** The growth was 34.2% (inactive) and 28.3% (inactive).

**Q.** What about the growth [9] of the same compound?
**A.** The growth was 32.2% (inactive) and 29.6% (inactive).

**Q.** And the growth [10]?
**A.** Its growth is 57.5% (inactive) and 39.8% (inactive).

**Q.** For `CC1CCCc2sc3nc(NNC(=O)c4cnccn4)n(-c4ccccc4)c(=O)c3c21` (stereo not given), which growth [1] is on record?
**A.** The growth was 26.4% (inactive) and 24.6% (inactive).

**Q.** And the growth [2]?
**A.** The growth was 22.4% (inactive) and 26.2% (inactive).

**Q.** What about the growth [3] of the same compound?
**A.** The growth was 36.4% (inactive) and 2.93% (active).

**Q.** And the growth [4]?
**A.** The growth was 25.8% (inactive) and 21.6% (inactive).

**Q.** And the growth [5]?
**A.** The growth was 4.39% (active) and 8.03% (active).

**Q.** What about the growth [6] of the same compound?
**A.** The growth was 30% (inactive) and 27.4% (inactive).

**Q.** And the growth [7]?
**A.** The growth was -38.3% (active) and -65.9% (active).

**Q.** And the growth [8]?
**A.** The growth was -33.9% (active) and -8.57% (active).

**Q.** And the growth [9]?
**A.** The growth was 0.839% (active) and 2.01% (active).

**Q.** And the growth [10]?
**A.** Its growth is 11.7% (inactive) and 27.4% (inactive).

**Q.** For `C/C(=N\NC(=O)c1ccncc1)c1ccccc1O`, which growth [1] is on record?
**A.** The growth was 22.8% (inactive) and 23.3% (inactive).

**Q.** What about the growth [2] of the same compound?
**A.** Its growth is 29.7% (inactive) and 29.1% (inactive).

**Q.** What about the growth [3] of the same compound?
**A.** The growth was 89.5% (inactive) and 50.9% (inactive).

**Q.** And the growth [4]?
**A.** The growth was 47.8% (inactive) and 46.6% (inactive).

**Q.** And the growth [5]?
**A.** Its growth is 33.8% (inactive) and 33.4% (inactive).

**Q.** And the growth [6]?
**A.** The growth was 44.4% (inactive) and 35.8% (inactive).

**Q.** What about the growth [7] of the same compound?
**A.** The growth was 38.7% (inactive) and 50% (inactive).

**Q.** And the growth [8]?
**A.** The growth was 22% (inactive) and 30.6% (inactive).

**Q.** What about the growth [9] of the same compound?
**A.** The growth was 22.5% (inactive) and 10.9% (inactive).

**Q.** What about the growth [10] of the same compound?
**A.** Its growth is 52.4% (inactive) and 63.1% (inactive).

**Q.** What does the source list for `CN(C)c1ccc2nc3ccc(=[N+](C)C)cc-3sc2c1`?
**A.** growth [1]: 28.5% (inactive) and 36.7% (inactive); growth [2]: 26.6% (inactive) and 19.8% (inactive) and 74.9% (inactive); growth [3]: 49.4% (inactive) and 90.2% (inactive); growth [4]: 24.7% (inactive) and 23% (inactive) and 39.5% (inactive); growth [5]: 3.44% (active) and -10.6% (active) and 8.51% (active); growth [6]: 13.7% (inactive) and 19.8% (inactive) and 32.8% (inactive); growth [7]: -85.2% (active) and 5.71% (active) and 13.6% (inactive); growth [8]: -19.7% (active) and 7.25% (active) and 56.5% (inactive); growth [9]: 7.11% (active) and 5.63% (active) and 34.6% (inactive); growth [10]: 20% (inactive) and 45.9% (inactive) and 75% (inactive)

**Q.** Which growth [1] does the source give for `CN(Cc1ccccc1)Cc1ccccc1` here?
**A.** Its growth is 103% (inactive).

**Q.** What about the growth [2] of the same compound?
**A.** Its growth is 102% (inactive).

**Q.** What about the growth [3] of the same compound?
**A.** The growth was 87.4% (inactive).

**Q.** And the growth [4]?
**A.** Its growth is 106% (inactive).

**Q.** And the growth [5]?
**A.** The growth was 99% (inactive).

**Q.** What about the growth [6] of the same compound?
**A.** The growth was 103% (inactive).

**Q.** And the growth [7]?
**A.** Its growth is 104% (inactive).

**Q.** And the growth [8]?
**A.** The growth was 101% (inactive).

**Q.** What about the growth [9] of the same compound?
**A.** The growth was 95.1% (inactive).

**Q.** What about the growth [10] of the same compound?
**A.** Its growth is 110% (inactive).
